Bioassay records from PubChem BioAssay.
This is a sample that favours compounds with a hit; in the whole collection about 18% have one here.
TGFb inhibitor = blocks TGF-b signaling | Potency, µM (series often up to 46.1 µM), usual class: inhibitors | AID 588855 | HepG2 CAGA-GFP TGF-b/SMAD3 reporter, GFP fluorescence, 18 h; TGF-beta stimulated, 500 pg/mL final | 410,000 compounds, 1.2% hits; also: nearly all actives have a fitted effect of over 65% in size
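First, reporter cells (HEPG2 CAGA-GFP) rested 2 h at 37 degrees C. Next, compounds were pinned in and TGF-beta added to 500 pg/mL final. After 18 h, GFP was imaged per cell and summed per well.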
HepG2 viability = counter-screen for TGF-b inhibitors: cytotoxicity in HepG2 cells | HepG2 CAGA-GFP viability, ATP luminescence, 18 h | Potency, µM (top dose mostly 46.1 µM), hits mostly cytotoxic | 410,000 compounds, 0.76% hits
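HepG2 CAGA-GFP cells (1000/well, DMEM with 1% FBS) received compound, then TGF-beta at 500 pg/mL final, and were incubated 18 hours at 37 degrees C. Viability was read by CellTiter-Glo luminescence. Media-only wells were set as complete cell-killing and DMSO as no toxicity.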
TDP1 cell CPT = growth inhibition of DT40 Tdp1-/-;hTDP1 cells with camptothecin (screen for TDP1 inhibitors); chicken DT40 Tdp1-/-;hTDP1 cells + 20 nM CPT, ATP luminescence, 48 h; Potency, µM (series often up to 46.2 µM), hits mostly inhibitors; 420,000 compounds, 12% hits; also: nearly all actives have a fitted effect of over 55% in size
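Cell growth measured by CellTiter-Glo luminescence after a minimum 48 h, 37 C compound exposure with 20 nM CPT in Tdp1-knockout DT40 cells stably expressing hTDP1, seeded 400/well; qHTS titration format.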
TDP1 inh = blocks human tyrosyl-DNA phosphodiesterase 1 | AID 485290 | Q9NUW8 | recombinant TDP1, AlphaScreen DNA substrate cleavage | 350,000 compounds, 0.28% hits | Potency, µM (top dose mostly 130 µM), actives largely listed as inhibitors; also: nearly all actives have a fitted effect of over 40% in size
Target sequence (Q9NUW8 whole entry, looked up): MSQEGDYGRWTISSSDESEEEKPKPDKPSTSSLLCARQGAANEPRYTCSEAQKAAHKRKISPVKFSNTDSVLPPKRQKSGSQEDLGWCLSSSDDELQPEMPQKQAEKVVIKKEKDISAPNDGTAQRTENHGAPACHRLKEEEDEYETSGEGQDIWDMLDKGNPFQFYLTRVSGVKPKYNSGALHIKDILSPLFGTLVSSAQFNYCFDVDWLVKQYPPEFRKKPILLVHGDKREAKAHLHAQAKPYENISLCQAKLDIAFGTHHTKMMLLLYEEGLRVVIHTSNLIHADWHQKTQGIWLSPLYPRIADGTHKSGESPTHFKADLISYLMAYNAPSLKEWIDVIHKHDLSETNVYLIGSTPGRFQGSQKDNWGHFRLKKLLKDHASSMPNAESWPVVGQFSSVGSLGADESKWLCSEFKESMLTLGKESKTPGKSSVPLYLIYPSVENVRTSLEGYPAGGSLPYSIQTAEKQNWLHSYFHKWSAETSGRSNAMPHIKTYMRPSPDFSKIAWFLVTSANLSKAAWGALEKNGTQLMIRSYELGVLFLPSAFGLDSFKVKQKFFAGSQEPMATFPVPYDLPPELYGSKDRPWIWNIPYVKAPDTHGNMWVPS
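Enzyme-compound mixtures sat 15 min at room temperature, followed by a 5 min reaction with 15 nM final substrate and 10 min with AlphaScreen beads. Recombinant human Tdp1 was used at 1 nM final.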
DT40 TDP1 no CPT = qHTS for Inhibitors of human tyrosyl-DNA phosphodiesterase 1 (TDP1): qHTS in cells in absence of CPT; DT40 Tdp1-/- hTDP1 cells, no CPT, ATP luminescence, 48 h; Potency, µM (highest dose often 46.2 µM), most hits filed as inhibitors; 420,000 compounds, 15% hits; AID 686978, 2013; also: nearly all actives have a fitted effect of over 55% in size
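DT40 Tdp1-/-;hTDP1 cells, no CPT (DMSO vehicle only), 400 cells/well; compounds pin-transferred; ≥48 hr, 37 °C; CellTiter-Glo 30 min RT dark, luminescence read.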
IL1B secr inh = blocks inflammasome-driven IL-1 beta release; THP-1 LPS/ATP IL-1B secretion, AlphaLISA, 16 h; hits give low values; activity change, % at 57.5 µM; 360,000 compounds, 4.7% hits; AID 743279; in the data active = activity change below about -50%; inconclusive = mostly about -30% to -49%
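THP-1 cells pretreated 1 hr with compounds (up to 57.5 uM final), then stimulated with LPS (250 ng/mL final) plus ATP (1.25 mM final); secreted IL-1B measured by AlphaLISA after 16 hr, decreased signal indicating inhibition.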
Numbers stand for hits; i = inactive; ? = inconclusive; nt = no result shown; [ ] = dose if it differs, or a comment. Unless noted, calls follow the shape of the dose curve; as a rule, active = well fitted curve in the direction sought with a large enough effect; inconclusive = small, poorly fitted or top-dose-only effect, or another doubt; inactive = no such curve, though single readings can be large; an effect the other way counts as inactive or inconclusive.

SMILES | TGFb inhibitor | HepG2 viability | TDP1 cell CPT | TDP1 inh | DT40 TDP1 no CPT | IL1B secr inh
Cc1ccc(S(=O)(=O)CCC(=O)OCCOc2ccc(Br)cc2)cc1 | i | i | i | nt | ? | i
Cc1[nH]c2ccccc2c1/C=C/c1nc2ccccc2c(=O)[nH]1 | ? | i | ? | i | 10µM | -103
Cc1nc2cc(-c3cccc(F)c3)nn2c(C)c1CCC(=O)NC(C)CCc1ccco1 (centres undefined) | ? | i | ? | i | ? | i
Cc1ccc(CNC(=O)C(=O)NCCC2CCCCN2S(=O)(=O)c2ccc(C)cc2)cc1 (centres undefined) | i | i | 23.1µM | i | ? | i
CCCOc1ccc(C(=O)N2CCN(Cc3ccc4c(c3)OCO4)CC2)cc1 | i | i | i | nt | i | ?
O=C(NN=Cc1c(F)c(F)c(F)c(F)c1F)c1ccc(NS(=O)(=O)c2cccs2)cc1 | i | i | ? | i | ? | -99
Cc1ccc(Cc2c(C)nc3c(-c4ccccc4)c(C)[nH]n3c2=O)cc1 | ? | i | 6.51µM | i | 4.61µM | nt
COc1ccc(/C=C/C(=O)NC(=S)NNC(=O)c2cnccn2)cc1 | i | i | 2.9µM | i | 5.2µM | i
O=C(CN1C(=O)C2C3C=CC(C3)C2C1=O)OCC(=O)c1ccc(Cl)cc1 (centres undefined) | i | i | i | i | i | i
CCCCCc1c(-c2cccc(F)c2)ncn1CCc1ccccc1OC | nt | nt | 23.1µM | nt | 18.4µM | i
Cc1nnc(SCC(=O)NNC(=O)c2ccc(Cl)cc2)s1 | i | i | i | i | i | i
O=C(COc1cccc2c1CCNC2=O)Nc1ccc(Cl)cc1 | i | i | 18.4µM | nt | ? | i
Cc1sc(NC(=O)c2sc3nc4c(C)cccc4cc3c2N)c(C#N)c1C | i | i | ? | i | 15µM | i
COc1ccc2cc3c(N)nn(C(=O)c4cccc([N+](=O)[O-])c4)c3nc2c1 | i | i | ? | i | ? | i
O=C1CCCC(O)=C1N=Nc1ccc2c(c1)OCO2 | i | i | i | i | i | i
COc1ccc(-c2cc(C#N)nc(Oc3ccc(Cl)cc3)n2)cc1 | i | i | i | i | i | i
COC(=O)C1=C(COc2ccc(C=O)cc2OC)NC(=O)NC1c1cc(C)ccc1C (centres undefined) | i | i | ? | i | 14.6µM | i
COC(=O)c1cc(=O)nc2sc(-c3ccc(F)cc3)nn12 | i | i | 23µM | i | ? | i
CCN(CC)S(=O)(=O)c1ccc(N(C)C)c(NC(=O)C2CCCC2)c1 | i | i | i | i | i | -54
Cc1cccc(C)c1NC(=O)CN(C)C(=O)CN1C(=O)NC2(CCCC2)C1=O | i | i | i | nt | i | i
O=C(NNC(=O)c1ccc([N+](=O)[O-])cc1)c1ccc(Br)cc1 | i | i | i | nt | i | i
O=C(Nc1ccc2nc(N3CCOCC3)sc2c1)c1ccccc1 | i | i | i | i | i | i
CNC(=O)c1cc(S(=O)(=O)Nc2ccc3c(c2)OCO3)ccc1C | ? | i | i | i | i | i
Cc1ccc(CN2CCN(CC(=O)N=Nc3c(O)[nH]c4ccccc34)CC2)cc1 | i | i | ? | i | 15µM | i
CCN(CCn1cccn1)Cc1cn[nH]c1-c1ccc(-c2ccccc2)cc1 | i | i | ? | i | 23.1µM | i
SMILES | TGFb inhibitor | HepG2 viability | TDP1 cell CPT | TDP1 inh | DT40 TDP1 no CPT | IL1B secr inh
Cn1c(=O)c2c(ncn2CCOc2cccc(Br)c2)n(C)c1=O | ? | i | 8.2µM | nt | 9.2µM | i
Cc1ccsc1/C=C/C1=Cc2c(sc(NC(=O)CSc3n[nH]c(N)n3)c2C#N)C(C)(C)C1 | 10µM | 13µM | 23µM | i | 15µM | -63
COc1ccc(CNC(=O)c2c(N)n(CCCN3CCOCC3)c3nc4ccccc4nc23)cc1 | 11µM | i | ? | i | ? | i
C=CC[C@H](CC(=O)N(CCO)Cc1ccccc1)C(=O)N[C@H](C)COC(=O)[C@@H](CC=C)CC(=O)OC(C)(C)C | i | i | ? | i | 18.4µM | i
Cc1cc(OC(=O)c2ccccc2C)c([N+](=O)[O-])c(=O)[nH]1 | i | i | i | i | i | i
O=C(COC(=O)c1ccncc1)Nc1cccc2ccccc12 | i | i | i | i | i | i
CC1(C(=O)Nc2ccc3nc[nH]c3c2)CCN1C(=O)C1(c2ccccc2)CCCC1 (centres undefined) | i | i | i | nt | ? | i
Cc1ccc(-n2ncc3c(N4CCN(C)CC4)ncnc32)cc1Cl | i | i | ? | i | 20.6µM | nt
COc1ccc(-c2cc(=O)oc3cc(OCC(=O)Nc4ccccn4)ccc23)cc1 | i | i | 16µM | i | ? | i
Cc1cc(F)ccc1-n1nnc(C(N)=O)c1C | i | i | i | i | i | nt
CCC1CN(C(=O)N2CCC(C(=O)NCc3ccc(F)cc3)CC2)c2ccccc2O1 (centres undefined) | i | i | i | i | i | i
COc1ccc(CN2CCNC(=O)C2CC(=O)NCC2CCOCC2)c(F)c1 (centres undefined) | i | i | i | i | i | i
CCn1c(N2CCN(S(=O)(=O)c3ccc(OC)cc3)CC2)nc2ccccc21 | ? | i | ? | nt | ? | -66
O=C(NCCc1nc2ccccc2n1Cc1ccc(Cl)cc1Cl)c1ccco1 | nt | i | 1.8µM | i | 1.8µM | nt
COC(=O)c1ccc2c(=O)n(CCCCCC(=O)N3CCN(c4ccc(Cl)cc4)CC3)c(=O)[nH]c2c1 | ? | i | ? | i | ? | nt
COc1ccc(/C=C/C(=O)NC(=S)NNC(=O)c2cccnc2)cc1 | i | i | ? | i | ? | i
OCC[C@@H]1C[C@H](O)[C@@H](O)[C@@]2(OCCCc3ccccc32)O1 | i | i | i | nt | i | i
Cc1[nH]c2ccccc2c1/C=C/c1nc2ccccc2c(=O)n1-c1ccc([N+](=O)[O-])cc1 | i | i | ? | i | 2.1µM | i
Cc1ccc(Cl)cc1NC(=O)Cn1cc2c(n1)CCCCC2 | i | i | i | i | i | nt
C/C(=N\Nc1ccc([N+](=O)[O-])cc1)c1ccc(O)cc1 | i | i | ? | i | ? | -61.5
COc1ccccc1N1CCN(S(=O)(=O)CCNC(=O)c2cccc(F)c2)CC1 | i | i | ? | nt | ? | i
CCOc1ccccc1-c1nc2c(C(C)(C)C)nn(C)c2c(=O)[nH]1 | nt | nt | nt | i | nt | nt
Nc1c(C(=O)NCCc2ccccc2)sc2nc(N3CCOCC3)c3c(c12)CCCC3 | i | i | 16µM | i | 23µM | ?
COc1ccc(OC)c(CN2CCC(Cc3ccccc3)CC2)c1 | i | i | ? | i | 16.4µM | i
